Data on 35 sequences can be found in the supplement of paper PMC3545927.

Some of the results follow. The hit rate among all sequences tested is not known here.

This experiment addresses furin, P09958. Nature of the experiment: furin cleavage Z-score vs untreated control; higher = more cleavage, active = 3.5 or more, inactive = 1 or less, 8 variable residues between constant flanks. The procedure, abridged:
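Furin-free reactions served as the baseline for the cleavage Z-score, which is the log read count lowess-adjusted and scaled by median absolute deviation. Counts came from released DNA, adapter-tagged by PCR and sequenced. Purified furin had cut 8-mer peptides fused to a cDNA oligonucleotide on magnetic beads during 7.5, 15 or 30 min at 1:10 enzyme:substrate.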
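Note: purified furin at 1:10 enzyme:substrate in 50 mM HEPES pH 7.5.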

Sequence of furin, P09958 (P09958 whole entry, the tested form may be a part): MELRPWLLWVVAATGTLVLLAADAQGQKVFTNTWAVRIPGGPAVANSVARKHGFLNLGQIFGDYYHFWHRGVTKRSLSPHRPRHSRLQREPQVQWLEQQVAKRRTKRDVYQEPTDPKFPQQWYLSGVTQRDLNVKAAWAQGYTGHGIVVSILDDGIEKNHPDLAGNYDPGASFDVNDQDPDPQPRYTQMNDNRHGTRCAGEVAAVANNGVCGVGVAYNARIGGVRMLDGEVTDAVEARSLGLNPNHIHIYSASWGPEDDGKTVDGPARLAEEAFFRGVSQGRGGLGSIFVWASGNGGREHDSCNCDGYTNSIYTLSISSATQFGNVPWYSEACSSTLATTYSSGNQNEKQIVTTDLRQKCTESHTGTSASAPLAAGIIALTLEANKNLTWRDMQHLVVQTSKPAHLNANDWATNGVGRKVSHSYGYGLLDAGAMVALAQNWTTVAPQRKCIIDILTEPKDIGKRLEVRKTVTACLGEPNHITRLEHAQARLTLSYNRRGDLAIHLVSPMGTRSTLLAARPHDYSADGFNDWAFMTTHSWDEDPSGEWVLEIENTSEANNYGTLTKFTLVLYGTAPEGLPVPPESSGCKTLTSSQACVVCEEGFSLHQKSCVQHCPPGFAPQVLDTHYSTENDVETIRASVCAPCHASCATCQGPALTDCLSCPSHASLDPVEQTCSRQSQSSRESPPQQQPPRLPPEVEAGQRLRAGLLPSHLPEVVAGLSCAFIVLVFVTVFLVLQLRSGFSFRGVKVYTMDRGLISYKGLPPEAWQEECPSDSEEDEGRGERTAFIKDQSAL

B1: HC1518 (peptide)
chain: CACYIKARAAAGNASASA
For the sequence B1, the “furin cleavage Z-score” value was -1.15 (inactive) (7.5 min), -2.21 (inactive) (15 min) and -1.87 (inactive) (30 min).

B2: HC761 (peptide)
chain: CALETTMRSPAGNASASA
In the case of B2, the “furin cleavage Z-score” value was -0.168 (inactive) (7.5 min), -1 (inactive) (15 min) and -1.96 (inactive) (30 min).

B3: HC818 (peptide)
chain: CACDECHSTDAGNASASA
Consider B3, for which the “furin cleavage Z-score” value (7.5 min) was 0.0668 (inactive), the “furin cleavage Z-score” value (15 min) was -0.316 (inactive) and the “furin cleavage Z-score” value (30 min) is -1.36 (inactive).

B4: HC2097 (peptide)
chain: CAVVCCSMSSAGNASASA
Turning to B4, the “furin cleavage Z-score” value reads like this: (7.5 min) -1.16 (inactive); (15 min) -0.774 (inactive); (30 min) -1.81 (inactive).

B5: HC893 (peptide)
chain: CASLDPTFTIAGNASASA
Take B5: the “furin cleavage Z-score” value reads like this: (7.5 min) -1.06 (inactive); (15 min) -1.75 (inactive); (30 min) -1.02 (inactive).

B6: FS-299 (peptide)
chain: CASPLRQNRSAGNASASA
For B6, the “furin cleavage Z-score” value is, setting by setting: (7.5 min) 0.752 (inactive); (15 min) 0.557 (inactive); (30 min) 0.444 (inactive).

B7: FS-1375 (peptide)
chain: CAMDARTDRSAGNASASA
For B7, the “furin cleavage Z-score” value is, setting by setting: (7.5 min) 1.8; (15 min) -1.12 (inactive); (30 min) 0.78 (inactive).

B8: FS-627 (peptide)
chain: CASPARETRSAGNASASA
Consider B8, for which the “furin cleavage Z-score” value runs as follows: (7.5 min) 5.25 (active); (15 min) 8.43 (active); (30 min) 6.33 (active).

B9: FS-285 (peptide)
chain: CAQLRRTTRSAGNASASA
As to B9, the “furin cleavage Z-score” value (7.5 min) was 7.33 (active), the “furin cleavage Z-score” value (15 min) is 6.26 (active) and the “furin cleavage Z-score” value (30 min) was 6.25 (active).

B10: HC2169 (peptide)
chain: CAEYVTSTWVAGNASASA
Turning to B10, the “furin cleavage Z-score” value runs as follows: (7.5 min) 0.357 (inactive); (15 min) 0.186 (inactive); (30 min) -1.53 (inactive).

B11: HC1078 (peptide)
chain: CAAGAAIGSVAGNASASA
In the case of B11, the “furin cleavage Z-score” value was -1.21 (inactive) (7.5 min), 0.457 (inactive) (15 min) and -0.822 (inactive) (30 min).

B12: HC2215 (peptide)
chain: CAEVVTSHWVAGNASASA
As to B12, the “furin cleavage Z-score” value (7.5 min) was -1.58 (inactive), the “furin cleavage Z-score” value (15 min) was -0.204 (inactive) and the “furin cleavage Z-score” value (30 min) is 0.171 (inactive).

B13: HC1624 (peptide)
chain: CAVRARLLARAGNASASA
In the case of B13, the “furin cleavage Z-score” value by setting is: (7.5 min) -2.8 (inactive); (15 min) -0.431 (inactive); (30 min) -0.318 (inactive).

B14: HC1253 (peptide)
chain: CAAAGRRLARAGNASASA
As for B14, the “furin cleavage Z-score” value was 4.08 (active) (7.5 min), 4.81 (active) (15 min) and 4.86 (active) (30 min).

B15: HC1564 (peptide)
chain: CADPTTPLARAGNASASA
Take B15: the “furin cleavage Z-score” value is, setting by setting: (7.5 min) -0.242 (inactive); (15 min) -3 (inactive); (30 min) -1.34 (inactive).

B16: HC2011 (peptide)
chain: CAVDCCSMSYAGNASASA
Regarding B16, the “furin cleavage Z-score” value reads like this: (7.5 min) 0.752 (inactive); (15 min) -0.617 (inactive); (30 min) 0.379 (inactive).

B17: FS-1235 (peptide)
chain: CAMHIRRKRIAGNASASA
B17: the “furin cleavage Z-score” value was 8.17 (active) (7.5 min), 9.27 (active) (15 min) and 7.92 (active) (30 min).

B18: FS-768 (peptide)
chain: CAFKNRSCRIAGNASASA
As to B18, the “furin cleavage Z-score” value was -0.201 (inactive) (7.5 min), 0.864 (inactive) (15 min) and 0.865 (inactive) (30 min).

B19: FS-265 (peptide)
chain: CALAERRVRIAGNASASA
As to B19, the “furin cleavage Z-score” value reads like this: (7.5 min) 0.222 (inactive); (15 min) 0.166 (inactive); (30 min) -2.18 (inactive).

B20: FS-1024 (peptide)
chain: CALILRSKRYAGNASASA
Consider B20, for which the “furin cleavage Z-score” value runs as follows: (7.5 min) 9.69 (active); (15 min) 10.5 (active); (30 min) 10.3 (active).

B21: FS-8 (peptide)
chain: CAARIRVKRYAGNASASA
B21: the “furin cleavage Z-score” value is, setting by setting: (7.5 min) 8.19 (active); (15 min) 7 (active); (30 min) 8.58 (active).

B22: FS-1649 (peptide)
chain: CARCRRNKRIAGNASASA
Turning to B22, the “furin cleavage Z-score” value is 4.5 (active) (7.5 min), 6.14 (active) (15 min) and 4.22 (active) (30 min).

B23: HC884 (peptide)
chain: CADFDSVIDCAGNASASA
For the sequence B23, the “furin cleavage Z-score” value was -0.725 (inactive) (7.5 min), -1.64 (inactive) (15 min) and -0.179 (inactive) (30 min).

B24: HC2349 (peptide)
chain: CAEVYCHRPSAGNASASA
As to B24, the “furin cleavage Z-score” value was -0.918 (inactive) (7.5 min), 0.00682 (inactive) (15 min) and -0.904 (inactive) (30 min).

B25: HC1663 (peptide)
chain: CAAEECSQHLAGNASASA
Take B25: the “furin cleavage Z-score” value runs as follows: (7.5 min) 0.467 (inactive); (15 min) 0.000249 (inactive); (30 min) 1.4.

B26: HC979 (peptide)
chain: CALTHPVTKYAGNASASA
Turning to B26, the “furin cleavage Z-score” value is, setting by setting: (7.5 min) -1.06 (inactive); (15 min) 1.08; (30 min) 1.75.

B27: HC1124 (peptide)
chain: CANHVSPTHYAGNASASA
In the case of B27, the “furin cleavage Z-score” value reads like this: (7.5 min) -0.962 (inactive); (15 min) 0.0646 (inactive); (30 min) -0.575 (inactive).

B28: FU9 (peptide)
chain: CAFHIRRKRYAGNASASA
For B28, the “furin cleavage Z-score” value is 11 (active) (7.5 min), 12.5 (active) (15 min) and 11.3 (active) (30 min).

B29: FS-643 (peptide)
chain: CAANVRRKRYAGNASASA
For B29, the “furin cleavage Z-score” value by setting is: (7.5 min) 12.5 (active); (15 min) 13.8 (active); (30 min) 11.3 (active).

B30: FS-651 (peptide)
chain: CAFHIRRKRYAGNASASA
On to B30, for which the “furin cleavage Z-score” value (7.5 min) was 11.7 (active), the “furin cleavage Z-score” value (15 min) was 12.5 (active) and the “furin cleavage Z-score” value (30 min) was 10.9 (active).

B31: HC1630 (peptide)
chain: CAAICGKYLFAGNASASA
For the sequence B31, the “furin cleavage Z-score” value reads like this: (7.5 min) 1.25; (15 min) -1.22 (inactive); (30 min) -0.719 (inactive).

B32: FS-1489 (peptide)
chain: CASRHRVTRYAGNASASA
As to B32, the “furin cleavage Z-score” value is, setting by setting: (7.5 min) 9.37 (active); (15 min) 11.3 (active); (30 min) 10.7 (active).

B33: HC1505 (peptide)
chain: CASRGENCGYAGNASASA
As to B33, the “furin cleavage Z-score” value (7.5 min) is 1.28, the “furin cleavage Z-score” value (15 min) is -1.03 (inactive) and the “furin cleavage Z-score” value (30 min) is -0.54 (inactive).

B34: FS-396 (peptide)
chain: CAAICRRKRYAGNASASA
With B34, the “furin cleavage Z-score” value by setting is: (7.5 min) 11.5 (active); (15 min) 13.2 (active); (30 min) 11.3 (active).

B35: HC1044 (peptide)
chain: CANFISGIQYAGNASASA
Consider B35, for which the “furin cleavage Z-score” value is, setting by setting: (7.5 min) -0.934 (inactive); (15 min) -0.739 (inactive); (30 min) -0.721 (inactive).
